An excerpt weighted towards active compounds, which were near 6.8% of everything screened.
NADH coupling: inhibitors of PK/LDH coupling enzymes, profiling panel, artefact control, biochemical, MLSMR library; coupled PK/LDH NADH assays, four targets; IC50, µM (top dose mostly 10 µM), inactives show top-dose inhibition; hit rate 0.02% among 65,000; AID 774, 2007;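 active means single-dose screening hits from any of four coupled enzyme assays that gave an IC50 when retested across doses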;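 further: the DPM-DC format reads NADH fluorescence rather than 340 nm absorbance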
Spn DPM-DC inh: S. pneumoniae DPM-DC inhibitors, primary screen, biochemical, PK/LDH-coupled NADH fluorescence | calls only at 10 µM | diphosphomevalonate decarboxylase (Streptococcus pneumoniae D39) | hit rate 0.49% among 65,000 | purified DPM-DC;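 active means the 320 compounds with the highest percent inhibition in the single-dose primary screen, excluding strongly autofluorescent ones, cut at about 32% in these data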;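 further: kinetic rate of NADH fluorescence loss reporting ADP formed by the decarboxylase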
Abs 340nm: compound light absorbance at 340 nm, profiling panel, artefact control, biochemical, MLSMR library, data from PS, PMK, MK assays; fold change at 10 µM; 65,000 tested, under 10 active; compound absorbance at 340 nm, fold over control;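 active means at 10 µM dose, initial 340 nm absorbance at least 2 fold that of control wells; inactive means change under 2 fold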;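 further: initial absorbance extrapolated from kinetic A340 decline of NADH oxidation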
Fluor 339 460: intrinsic fluorescence of library compounds, ex339/em460 – biochemical, MLSMR library, data from DPM-DC assay, artefact control, profiling panel; compound autofluorescence, ex339/em460 nm, NADH buffer; active compounds read high; 1 = no-compound wells, NADH background; fluorescence fold increase at 10 µM; hit rate 5.5% among 65,000;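 active means at 10 µM, mean starting fluorescence two-fold or more over control wells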;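 further: signal is the first read of a kinetic run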
PMK inhibit: S. pneumoniae PMK inhibitors, primary screen, biochemical, mevalonate pathway, pilot trial included; phosphomevalonate kinase (Streptococcus pneumoniae D39); purified PMK, PK/LDH-coupled NADH absorbance 340 nm; inhibition, % at 10 µM; hit rate 0.49% among 65,000;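 active means top-ranked compounds by inhibition in the single 10 µM screen, taking a fixed number of the strongest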;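 further: 0% = full reaction with DMSO carrier and 100% = background rate without enzyme reaction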
MK inhibit: S. pneumoniae MK inhibitors, primary screen, biochemical, PK/LDH-coupled NADH absorbance. mevalonate kinase [Streptococcus pneumoniae D39]. inhibition, % at 10 µM. purified MK, PK/LDH-coupled NADH absorbance 340 nm. hit rate 0.48% among 65,000;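 active means ranked among the strongest by inhibition in the single 10 µM screen, a fixed top-ranked set picked for dose follow-up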
* hit, by the source's call; i = inactive; · = not tested or not shown.

SMILES	NADH coupling	Spn DPM-DC inh	Abs 340nm	Fluor 339 460	PMK inhibit	MK inhibit
COC(=O)c1cc(COc2cc(C)cc3oc(=O)c4c(c23)CCC4)c(C)o1	4.0%	i	1.03	1.66	0.0	7.0
Cc1cc(C)c(C2=NOC(O)(C(F)(F)F)C2)c(=O)[nH]1 (configuration not stated)	8.0%	i	1.01	1.18	19.0	4.0
O[C@@H]1CCCC[C@H]1N1CCC(c2ccccc2)CC1	3.0%	i	0.96	1	3.0	7.0
Cc1cc(OCC(=O)OC(C)C)c2c3c(c(=O)oc2c1)CCCC3	1.0%	i	1.04	1.55	0.0	0.0
CCOC(=O)C(C)Oc1cc(C)cc2oc(=O)c3c(c12)CCCC3 (configuration not stated)	4.0%	·	1.04	2.13*	0.0	7.0
COc1ccc(CN2CCN(C(=O)Cc3ccccc3)CC2)c(OC)c1	7.0%	i	1.03	1.02	0.0	52.0*
COc1ccccc1N1CCN(Cc2ccccc2Cl)CC1	16.0%	i	1.05	1.09	0.0	49.0*
Cn1c(C(=O)N2CCC3(CC2)OCCO3)cc2c(=O)n(C)c3ccccc3c21	2.0%	i	1.01	1.06	14.0	0.0
CCOCCN1CCC(OC(C)=O)C(C)C1 (configuration not stated)	1.0%	i	1.01	1.08	0.0	4.0
Cc1cc(OCc2nn[nH]n2)c2c3c(c(=O)oc2c1)CCC3	9.0%	·	1.1	3.86*	13.0	5.0
CC1CN(O)C2CCc3nonc3C12O (configuration not stated)	6.0%	i	0.99	1.07	9.0	10.0
CCC(=O)OC1(c2cccc(C)c2)CC(C)N(C)CC1C (configuration not stated)	3.0%	i	0.99	1.17	3.0	7.0
Cc1cc(OCC(=O)NC2CCS(=O)(=O)C2)c2c3c(c(=O)oc2c1)CCC3 (configuration not stated)	2.0%	·	1.12	2.25*	0.0	3.0
O=c1c2ccccc2nc(N2CCCC2)n1-c1ccc(Cl)cc1	4.0%	i	1.02	3.33*	0.0	1.0
COc1ccccc1N1CCN(Cc2ccccc2F)CC1	17.0%	i	1.05	1.01	0.0	51.0*
CN1C(=O)N(C)C(=O)C2(Cc3c(nc4ccccn4c3=O)N3CCc4ccccc4C32)C1=O (configuration not stated)	3.0%	i	1.06	1.65	9.0	0.0
COC(=O)C(C)Oc1cc(C)cc2oc(=O)c3c(c12)CCC3 (configuration not stated)	7.0%	·	0.99	3.83*	7.0	6.0
CC(C)Cc1[nH]c(=O)c(C#N)c2c1CCC2	5.0%	·	1.06	2.31*	4.0	6.0
CC(=NCCCN1CCOCC1)c1c(O)n(-c2ccccc2C)c(=O)[nH]c1=O	1.0%	i	0.99	1.03	7.0	7.0
COC(=O)C(C)Oc1cc(C)cc2oc(=O)c3c(c12)CCCC3 (configuration not stated)	7.0%	·	1.04	3.73*	8.0	6.0
COc1cc2[nH]c(=O)n(-c3cccc(Cl)c3)c(=O)c2cc1OC	2.0%	i	1.07	1.64	0.0	1.0
N[C@@H](Cc1c[nH]c2ccccc12)c1nnc(SCc2ccc(Cl)cc2)o1	2.0%	i	1.02	1.14	0.0	5.0
COc1cc2[nH]c(=O)n(-c3ccccc3)c(=O)c2cc1OC	1.0%	·	1.1	2.1*	0.0	2.0
Cc1cccn2c(=O)c3cc(C(=O)N4CCC5(CC4)OCCO5)n(C)c3nc12	10.0%	·	1.11	5.05*	12.0	8.0
CC(C)(C)c1ccc(O)c(CN2CCN(c3ccccc3)CC2)c1	0.0%	i	1.05	1.1	0.0	0.0
CC(C)[C@H]1C(=O)N2CCC[C@H]2[C@]2(O)O[C@](NC(=O)[C@@H]3C=C4c5cccc6[nH]cc(c56)C[C@H]4N(C)C3)(C(C)C)C(=O)N12	7.0%	i	0.98	2.35*	0.0	9.0

Screens (PubChem BioAssay)
